GCN5L2 inh: qHTS Assay for Inhibitors of GCN5L2; Histone acetyltransferase KAT2A (Homo sapiens), Q92830; GCN5L2 HAT assay, ThioGlo1 CoA-SH fluorescence; Potency, µM (top dose mostly 58.9 µM), most hits filed as inhibitors; 0.21% of 390,000 active; AID 504327, 2011
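Free CoA generated was detected with ThioGlo1 (50uM) fluorescence at Ex340nm/Em540nm, read immediately and after 20 min at room temperature. Enzyme, 20 nM in HEPES pH 7.5 buffer, saw compounds 15 min before adding 75uM H3(1-25) peptide and 70uM acetyl-CoA.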
JMJD2E inh: qHTS Assay for Inhibitors of Human Jumonji Domain Containing 2E (JMJD2E) | 1.6% of 230,000 active | AID 2147, 2009 | Lysine-specific demethylase 4E (Homo sapiens), B2RXH2 | Potency, µM (titrated, usually from 57.1 µM), hits mostly inhibitors | JMJD2E catalytic domain, FDH-coupled NADH fluorescence (FDH is formaldehyde dehydrogenase); further: nearly all actives have a fitted effect of over 50% in size
APEX1 inh: qHTS Assay for Inhibitors of the Human Apurinic/apyrimidinic Endonuclease 1 (APE1) | DNA repair nuclease/redox regulator APEX1 (Homo sapiens), P27695 | recombinant APE1, TAMRA/BHQ-2 abasic DNA cleavage fluorescence | Potency, µM (titrated, usually from 65.8 µM), hits mostly inhibitors | 0.35% of 350,000 active | AID 2517, 2012; further: nearly all actives have a fitted effect of over 55% in size
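Substrate: short duplex with […] THF abasic site, 5'-TAMRA and 3'-BHQ-2, 50 nM final. APE1 at 0.75 nM, preincubated 15 min RT with compound. Fluorescence increase from first to third read measured activity.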
RECQ1 inh: qHTS Assay for Inhibitors of RecQ-Like Dna Helicase 1 (RECQ1) | ATP-dependent DNA helicase Q1 (Homo sapiens), P46063 | RECQ1 DNA unwinding, red fluorescence kinetic read | Potency, µM (highest dose often 57.3 µM), most hits filed as inhibitors | 0.54% of 240,000 active | AID 2549, 2010; further: nearly all actives have a fitted effect of over 30% in size
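RECQ1T1 50 nM; forked duplex (20 bp + 30-nt ss tails) 200 nM, ATP 2 mM final; pH 8.0, 2 mM MgCl2, 2.5 ug/ml poly(dI-dC); 15 min compound preincubation; discontinuous kinetic read over 2 h at RT.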
BLM helicase inh: qHTS Assay for Inhibitors of Bloom's syndrome helicase (BLM); RecQ-like DNA helicase BLM (Homo sapiens), P54132; recombinant BLM DNA unwinding, fluorescence dequenching; Potency, µM (series often up to 56.1 µM), most hits filed as inhibitors; 0.2% of 350,000 active; further: nearly all actives have a fitted effect of over 35% in size
L3MBTL1 inh: qHTS Assay for the Inhibitors of L3MBTL1; Lethal(3)malignant brain tumor-like protein 1 (Homo sapiens), Q9Y468; AlphaScreen L3MBTL1–H3K9me1 peptide binding; Potency, µM (top dose mostly 57.1 µM), actives largely listed as inhibitors; 0.66% of 230,000 active; further: nearly all actives have a fitted effect of over 60% in size
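L3MBTL1 50 nM + b-AHA-H3(1-15)K9me1 75 nM, 30 min RT; compound added, 30 min RT; streptavidin donor/Ni-chelate acceptor beads 10 ug/mL each final, 30 min RT dark; AlphaScreen read.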
Of the large screens only hits and unclear results are named; the others gave an inactive call; ! = not confirmed by another sample. Shown is part of a subset that was picked to be rich in hits. Unless noted, the call rests on the fitted dose curve; in most records, active means well fitted curve in the direction sought with a large enough effect; inconclusive means small, poorly fitted or top-dose-only effect, or another doubt; inactive means no such curve, though single readings can be large; an effect the other way counts as inactive or inconclusive.

COc1ccc(C)cc1Nc1nc(N)c2cc(OC)c(OC)cc2n1	BLM helicase inh 20µM (no result: JMJD2E inh, RECQ1 inh, L3MBTL1 inh)
COc1ccc2c(CNCc3cccs3)c(C(=O)O)n(Cc3ccc(C)cc3)c2c1	none (no result: JMJD2E inh, APEX1 inh, RECQ1 inh, L3MBTL1 inh)
Cc1ccc(NS(=O)(=O)c2ccc3c(c2)NC(=O)CO3)c(C)c1	none (no result: JMJD2E inh, RECQ1 inh, L3MBTL1 inh)
COc1ccc(CSc2nnnn2Cc2ccccc2)cc1OC	none (no result: L3MBTL1 inh)
Nc1ccc(/C=C/c2ccc(N)cc2S(=O)(=O)O)c(S(=O)(=O)O)c1	GCN5L2 inh 13µM (no result: JMJD2E inh, APEX1 inh, RECQ1 inh, L3MBTL1 inh)
O=C(NN1C(=O)CSC1=S)C(=O)NN1C(=O)CSC1=S	JMJD2E inh 8.9µM, APEX1 inh 2.2µM, RECQ1 inh 10µM, L3MBTL1 inh 0.79µM
CN(C)/C(=N\S(=O)(=O)c1ccc(Br)cc1)c1ccccc1	none (no result: JMJD2E inh, RECQ1 inh)
Cc1ccc(NS(=O)(=O)c2ccc3c(c2)CC(=O)N3)c(C)c1	GCN5L2 inh 25µM (no result: JMJD2E inh, RECQ1 inh)
Cc1cc(C)n(C(C)CC(=O)NCc2ccccc2C)n1 (centres undefined)	none (no result: JMJD2E inh, APEX1 inh, RECQ1 inh, L3MBTL1 inh)
Cc1ccc(C(=O)OCC(=O)NCCN2C(=O)CSC2=O)cc1	none
O=C(Oc1ccc2c(=O)c(Oc3ccc4ccccc4c3)coc2c1)c1cncc(Br)c1	JMJD2E inh 11µM
Cc1c(N2C(=O)/C(=C\c3ccccc3O)SC2=S)c(=O)n(-c2ccccc2)n1C	GCN5L2 inh inconclusive
O=C(Nc1ccc(C(=O)Nc2ccc(C(=O)Nc3ccc(S(=O)(=O)O)c4cc(S(=O)(=O)O)cc(S(=O)(=O)O)c34)cc2)cc1)Nc1ccc(C(=O)Nc2ccc(C(=O)Nc3ccc(S(=O)(=O)O)c4cc(S(=O)(=O)O)cc(S(=O)(=O)O)c34)cc2)cc1	GCN5L2 inh 16µM!, JMJD2E inh inconclusive, APEX1 inh 7.9µM, RECQ1 inh 6.3µM (no result: L3MBTL1 inh)
Cc1nnc(NC(=O)C2CCN(S(=O)(=O)c3cc([N+](=O)[O-])ccc3Cl)CC2)o1	GCN5L2 inh inconclusive, L3MBTL1 inh 25µM (no result: JMJD2E inh, RECQ1 inh, BLM helicase inh)
CC1(C)CC(=O)C2=C(C1)c1c(ccc3ccccc13)NC2c1cc([N+](=O)[O-])cc([N+](=O)[O-])c1O (centres undefined)	GCN5L2 inh inconclusive, BLM helicase inh 22µM
Cc1cccc2sc(NC(=O)C3CCN(S(=O)(=O)c4cc([N+](=O)[O-])ccc4Cl)CC3)nc12	JMJD2E inh 13µM, L3MBTL1 inh inconclusive
O=c1oc2ccc(Cl)cc2cc1-c1nc(-c2cccs2)no1	none (no result: JMJD2E inh, APEX1 inh, RECQ1 inh, L3MBTL1 inh)
CN(C)Cc1ccccc1-c1nc(NCc2ccccc2)c2ccccc2n1	none (no result: L3MBTL1 inh)
COc1cc(C2Nc3ccc4ncccc4c3C3=C2C(=O)CC(C)(C)C3)cc(OC)c1O (centres undefined)	JMJD2E inh 7.9µM (no result: L3MBTL1 inh)
Cc1ccc(S(=O)(=O)N/N=C/c2ccc(O)c(O)c2)cc1[N+](=O)[O-]	JMJD2E inh 28µM
COc1ccc2[nH]c3c(c2c1)CCN1C(=O)C(CC(=O)NCc2ccco2)C[C@H](C(=O)N2CCCCC2)[C@@]31CCc1ccccc1 (some centres undefined)	L3MBTL1 inh inconclusive (no result: JMJD2E inh, RECQ1 inh, BLM helicase inh)
CCOC(=O)CN1C(=O)N[C@@H](CCc2ccccc2)[C@@H](C(=O)OC)[C@H]1C	none (no result: GCN5L2 inh, L3MBTL1 inh)
CN1/C(=C/C(=S)NC(=O)C2(C)CC2(Cl)Cl)C(C)(C)c2ccccc21 (centres undefined)	none
Cc1cccc(NC(=O)CC(=O)Nc2cccc(C)c2)c1	none (no result: JMJD2E inh, RECQ1 inh, L3MBTL1 inh)
COC(=O)c1cccc(C(=O)Nc2ccc(F)cc2)n1	GCN5L2 inh 16µM
CC(=O)Nc1ccc(NC(=O)c2cccc(C(=O)OC(C)C)n2)cc1	none
CCN(CC)c1ccc2cc(C(C)=O)c(=O)oc2c1	none
